Our source for the cell number and H1.0 immunofluorescence intensity values is the supplement of paper PMC7156485.

± gives the standard deviation of the averaged measurements.

What all share (conditions): concentration: 10 µM; 24 h
In assay [1] the test system is HCC1569. Briefly: cell number relative to DMSO (% of DMSO); higher = more cells (less growth inhibition / toxicity). In short, it runs like this: (§1)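 HCC1569 and TDF cells (800 per well, 384-well plates, RPMI with 10% FBS) were treated with compounds at 10 µM for 24 h at 37 °C, in triplicate. Cells were fixed in 3.7% formaldehyde and stained with a rabbit anti-H1.0 antibody, an AlexaFluor 647 secondary and DAPI; six fields per well were imaged at ×10. H1.0 nuclear intensity or cell number is expressed as percent of the plate DMSO control, taking the median of replicates. HCC1569 values were smoothed for positional effects.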

The test system of assay [2] is TDF. The assay is described as above. In short, it runs like this:
as §1

Assay [3] concerns TDF. Briefly: H1.0 immunofluorescence intensity relative to DMSO (% of DMSO); higher = stronger H1.0 induction, active = 120 or more. A digest of the protocol: as §1
Assay [4] deals with HCC1569. Briefly: H1.0 immunofluorescence intensity relative to DMSO (% of DMSO); higher = stronger H1.0 induction, active = 140 or more. A digest of the protocol: as §1
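Throughout, for H1.0 immunofluorescence intensity relative to DMSO: TDF is a line of transformed human dermal fibroblasts of mesenchymal origin.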
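Throughout, for cell number relative to DMSO: TDF denotes transformed human dermal fibroblasts of mesenchymal origin.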

`COc1cc(C(=O)OCCCN2CCCN(CCCOC(=O)c3cc(OC)c(OC)c(OC)c3)CC2)cc(OC)c1OC` [Dilazep]: the cell number was determined as 107 in the assay with HCC1569 [1] and 93.1 in the assay with TDF [2]. The H1.0 immunofluorescence intensity in the assay with TDF [3] is 103 (inactive); with HCC1569 [4], 91.6 (inactive).

Regarding `CCOC(=O)C=C(C)C=CC=C(C)C=Cc1c(C)cc(OC)c(C)c1C` [Etretinate], the cell number turned out to be 104 in the assay with HCC1569 [1] and 97.6 with TDF [2]. In addition, the H1.0 immunofluorescence intensity with TDF [3] is 101 (inactive); with HCC1569 [4], 115 (inactive).

Take `CN(CC=CC#CC(C)(C)C)Cc1cccc2ccccc12` [Terbinafine]: the results for the cell number with HCC1569 [1] and with TDF [2] were 104 and 110, respectively. The H1.0 immunofluorescence intensity with TDF [3] is 99.6 (inactive); with HCC1569 [4] it was 104 (inactive).

Take `COc1cc2nc(N3CCN(C(=O)C4CCCO4)CC3)nc(N)c2cc1OC` (stereo unspecified) [Terazosin]: the results for the cell number with HCC1569 [1] and with TDF [2] were 99.9 and 87.9, respectively. For the same compound, the results for the H1.0 immunofluorescence intensity in the assay on TDF [3] and in the assay with HCC1569 [4] were 93.9 (inactive) and 98.2 (inactive), respectively.

For `CN(C(=O)CCCOc1ccc2[nH]c(=O)ccc2c1)C1CCCCC1` [Cilostamide], the cell number with HCC1569 [1] came to 100.9 ± 0.88; in the assay with TDF [2], 109 ± 5. Also, the H1.0 immunofluorescence intensity in the assay with TDF [3] was 96.9 (inactive); in the assay with HCC1569 [4], 98.1 (inactive).

Turning to `c1ccc(-c2n[nH]c3c2oc2ccccc23)cc1`, the cell number is 101 in the assay with HCC1569 [1] and 103 in the assay with TDF [2]. In addition, the H1.0 immunofluorescence intensity with TDF [3] was 94.2 (inactive); with HCC1569 [4] it was 126 (inactive).

Turning to `CCC(=C(CC)c1ccc(O)cc1)c1ccc(O)cc1` [Diethylstilbestrol], the cell number is 99.3 in the assay on HCC1569 [1] and 92.6 in the assay with TDF [2]. Moreover, the H1.0 immunofluorescence intensity in the assay with TDF [3] is 99 (inactive); in the assay with HCC1569 [4] it was 111 (inactive).

Regarding `CCN1CCCC1CNC(=O)c1cc(S(N)(=O)=O)ccc1OC` (racemic), the values for the cell number in the assay on HCC1569 [1] and in the assay on TDF [2] were 106 and 118, respectively. Further, the H1.0 immunofluorescence intensity was 98.8 (inactive) in the assay with TDF [3] and 99.3 (inactive) with HCC1569 [4].

For `COc1ccccc1O` [Guaiacol], the cell number stood at 103 with HCC1569 [1] and 107 in the assay on TDF [2]. Also, the H1.0 immunofluorescence intensity in the assay on TDF [3] is 92.7 (inactive); in the assay with HCC1569 [4], 107 (inactive).

Turning to `CCCCCCCCC=CCCCCCCCCCC(=O)O` [11(E)-Eicosenoic acid], the cell number with HCC1569 [1] is 102; in the assay on TDF [2], 101. In addition, the H1.0 immunofluorescence intensity was 101 (inactive) with TDF [3] and 102 (inactive) in the assay on HCC1569 [4].

For the compound `CC(C)CC(NC(=O)C(O)C(N)Cc1ccccc1)C(=O)O.Cl` (stereo unspecified) [Epibestatin hydrochloride], the cell number in the assay with HCC1569 [1] was 105; in the assay with TDF [2], 96.3. For the same compound, the H1.0 immunofluorescence intensity with TDF [3] is 91.8 (inactive); in the assay with HCC1569 [4], 100 (inactive).

For `CC#CC1(O)CCC2C3CCC4=CC(=O)CCC4=C3C(c3ccc(N(C)C)cc3)CC21C` (stereo unspecified) [Mifepristone], the cell number was found to be 101 ± 8.2 with HCC1569 [1] and 111 ± 13 in the assay with TDF [2]. Moreover, the H1.0 immunofluorescence intensity in the assay on TDF [3] is 96.8 (inactive); with HCC1569 [4], 102 (inactive).

As for `CN1CCc2cccc3c2C1Cc1ccc(O)c(O)c1-3.Cl` (stereo unspecified) [Apomorphine hydrochloride hemihydrate], the cell number in the assay on HCC1569 [1] worked out at 89.9; in the assay with TDF [2], 87.9. For the same compound, the H1.0 immunofluorescence intensity in the assay on TDF [3] was 94.8 (inactive); in the assay with HCC1569 [4], 99.6 (inactive).

Consider `CCOC(=O)C(CCc1ccccc1)NC(C)C(=O)N1C(C(=O)O)CC2CCCC21` (stereo unspecified) [Ramipril], for which the cell number in the assay with HCC1569 [1] and in the assay with TDF [2] was 105 throughout. Besides, the H1.0 immunofluorescence intensity in the assay on TDF [3] was 94.6 (inactive); with HCC1569 [4], 111 (inactive).
